In all, about 270,000 compounds went through this assay and about 620 (0.23%) were called active. Roughly 12% stayed inconclusive and do not appear here. The call rests on the fitted dose curve; in most records, active means well fitted inhibition curve with a large enough effect in the polarisation, with a control signal flat (not every such curve was filed as active); inconclusive means small, poorly fitted or top-dose-only effect, or effect the other way, or a change in a side signal; inactive means no such curve, though single readings can be large or run the other way; the % refers to the polarisation. Shown is part of a subset that was picked to be rich in actives. Where a call stands in place of a potency, no number is given.
Potency means the concentration at half of the fitted maximal effect.

Chain of Menin (Homo sapiens) (O00255 whole entry, looked up, the tested form may be a part): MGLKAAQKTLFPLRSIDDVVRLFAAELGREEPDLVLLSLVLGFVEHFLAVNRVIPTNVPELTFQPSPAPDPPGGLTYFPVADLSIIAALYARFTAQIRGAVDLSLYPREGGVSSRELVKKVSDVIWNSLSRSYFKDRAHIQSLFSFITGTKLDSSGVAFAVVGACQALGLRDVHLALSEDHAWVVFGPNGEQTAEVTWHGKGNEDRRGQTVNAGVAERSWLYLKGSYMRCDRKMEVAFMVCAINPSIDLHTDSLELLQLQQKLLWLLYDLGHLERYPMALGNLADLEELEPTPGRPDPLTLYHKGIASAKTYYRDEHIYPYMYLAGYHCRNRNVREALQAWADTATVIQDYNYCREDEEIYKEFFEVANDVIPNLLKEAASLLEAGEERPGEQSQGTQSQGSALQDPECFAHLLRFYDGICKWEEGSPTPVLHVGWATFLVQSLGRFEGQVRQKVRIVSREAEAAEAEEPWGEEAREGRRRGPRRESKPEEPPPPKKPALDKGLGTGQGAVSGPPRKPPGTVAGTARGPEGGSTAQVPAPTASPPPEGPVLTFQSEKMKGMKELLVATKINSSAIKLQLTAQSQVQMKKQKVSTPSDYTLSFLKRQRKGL

This assay concerns the target Menin (Homo sapiens) (UniProt O00255). In words: qHTS Assay for Inhibitors Targeting the Menin-MLL Interaction in MLL Related Leukemias: Competition With Texas Red Labeled MLL-derived Mutant Peptide. The note with it: fluorescence polarization; series mostly up to 61.6 µM. An excerpt: qHTS Assay for Inhibitors Targeting the Menin-MLL Interaction in MLL Related Leukemias NIH Chemical Genomics Center [NCGC] NIH Molecular Libraries Probe Centers Network [MLPCN] MLPCN Grant: MH084875-01A1 Assay Submitter (PI): Jolanta Grembecka, Tomasz Cierpicki, University of Virginia Translocations of the MLL (Mixed Lineage Leukemia) gene are frequently found in human leukemias affecting both children and adults. Fusion of MLL to one of more than 60 genes results in generation of oncogenic proteins upregulating Hox genes, which are vital to blood cell development. Patients harboring fusion of the MLL gene suffer from aggressive leukemias and respond poorly to available therapies. All of the oncogenic fusion proteins have a preserved N-terminal fragment of MLL that has been identified to interact with menin. It has been recently discovered that association with menin is critical to the leukemogenic activity of the MLL fusion oncoproteins. Selective targeting of the menin-MLL interaction could provide an attractive therapeutic approach to develop novel drugs for MLL-related leukemias. Small molecules blocking the menin-MLL interaction should reverse the oncogenic potential of MLL fusion proteins. We have developed and optimized a fluorescence polarization-based assay for the identification of Menin-MLL inhibitors. The assay was run employing two different MLL-derived peptides. The present assay uses a 12 amino acid peptide labeled with fluorescein at its N-terminus. This peptide consists of the menin high affinity binding motif from MLL and is potently bound by menin. Another peptide with a mutated sequence, labeled with Texas Red, was used in parallel as a less stringent screen for inhibitors.
The Menin protein, the MLL-wild type (w.t.) derived peptide (N-terminal 12 amino acids), the MLL-derived peptide labeled with Texas Red and the MLL-w.t. peptide labeled with Fluorescein were kindly supplied by laboratory of Dr. Jolanta Grembecka, University of Virginia. All protein and peptide solutions were stored in single use aliquots at -80C. The Eu3+ Cyrptate-conjugated mouse monoclonal antibody anti-6 Histidine (Eu3+-AB) and the Streptavidin-XL665 conjugate (XL665) were purchased from Cisbio International (Bedford, MA). All antibody and XL665 conjugate solution stocks were stored in single use aliquots at -20C. The Buffer components for all assays were purchased from Sigma-Aldrich (St. Louis, MO) and Invitrogen (Carlsbad, CA). FP Assay Reagents: 1. FP reaction buffer: 50 mM Tris-HCl pH 7.5, 50 mM NaCl, 1mM DTT. Before use, 0.05% BSA is added. 2. Menin protein, MLL-w.t. labeled with fluorescein, MLL-mutant peptide labeled with texas red. Stored in singe use aliquots at -80C. 3. MLL-w.t. unlabeled peptide as positive control: 10 uM final in FP buffer. FP Assay Procedure: 1. Prepare Menin at 200 nM, MLL-w.t.-fluorescein at 25 nM, and MLL-mutant-texas red at 50 nM mixture in FP buffer. 2. Prepare Menin at 200 nM, MLL-w.t.-fluorescein at 25 nM, MLL-mutant-texas red at 50 nM, and 10 uM MLL-w.t. unlabeled mixture in FP buffer. 3. Prepare MLL-w.t.-fluorescein at 25 nM and MLL-mutant-texas red at 50 nM mixture in FP buffer. 3. Dispense 4 ul per well of reagent in step 1 in columns 2, 4 - 48 in a black 1536 well plate, dispense 4 ul per well of reagents from steps 2 and 3 in columns 1 and 3 respectively. Incubate plate at ambient for 15 minutes. 4. Transfer 23 nl per well of compound to plate and incubate at ambient for 1 hr. 5. Read fluorescence polarization for each label using the PerkinElmer Envision. Envision protocol for fluorescein: FITC FP Dual Enh Mirror, Excitation filter 480, Emission filter (1) P-pol 535, Emission filter (2) S-pol 535 Envision protocol for texas red: FP Dual Enh Mirror, Excitation filter 555, Emission filter (1) P-pol 632, Emission filter (2) S-pol 632
On to `CC[N+](C)(CC)CCC[n+]1c(-c2ccccc2)c2cc(N)ccc2c2ccc(N)cc21`, for which the Potency is 12.6 µM (active). With `O=C1CCc2cccc3c2N1CC3`, the Potency result is “inactive”. As for `C[C@]12O[C@H](C[C@@]1(O)C(=O)O)n1c3ccccc3c3c4c(c5c6ccccc6n2c5c31)CNC4=O`, the entry is “inactive”; as for `N#Cc1cc(Br)c(O)c(Br)c1`, “inactive”; as for `COC([CH2][Hg])CNC(=O)c1ccccc1OCC(=O)O` (stereo not given), “inactive”. As for `CCN(CC)c1nc(C)cc(OP(=S)(OC)OC)n1`, the entry is “inactive”; as for `CC[C@H]1CN2CCc3cc(OC)c(OC)cc3[C@@H]2C[C@@H]1C[C@H]1NCCc2cc(OC)c(OC)cc21`, 22.4 µM (active); as for `CO[C@H]1[C@@H](O)[C@@H](C)O[C@H](O[C@H]2[C@H](Oc3cccc4c(O)c5c(=O)oc6ccc(C)c7c(=O)oc(c34)c5c67)O[C@H](C)[C@H](O)[C@@H]2O)[C@@H]1O`, “inactive”.

In the case of `C[C@@H]1C[C@H]2CC[C@H](O2)[C@H](C)C(=O)O[C@@H](C)C[C@@H]2CC[C@@H](O2)[C@@H](C)C(=O)O[C@H](C)C[C@H]2CC[C@H](O2)[C@H](C)C(=O)O[C@@H](C)C[C@@H]2CC[C@@H](O2)[C@@H](C)C(=O)O1`, the Potency entry was “inactive”. The value for `CC(=O)[O][Sn]([c]1ccccc1)([c]1ccccc1)[c]1ccccc1` was “inactive”.

The values are drawn from PubChem BioAssay AID1768 (National Center for Advancing Translational Sciences (NCATS), 2009).
